Compound activity (PubChem)
ClpP mod – qHTS Assay for Activators of ClpP. purified B. subtilis ClpP, FRET peptide cleavage, 20 min. Potency, µM (titrated, usually from 57.5 µM), for the others: at the top dose activity change, negative = active. 1.9% of 340,000 active; active = well fitted falling curve with a large enough effect; inconclusive = small, poorly fitted or top-dose-only effect; inactive = no such curve, though single readings can be large or run the other way; also: the source files actives as falling curves though it sought activators and does not explain the sign; nearly all actives have a fitted effect of over 65% in size
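Purified B. subtilis ClpP, 10 microg/mL final in Tris/HCl pH8 with KCl, BSA, glycerol and Tween-20, cleaved an Abz/nitrotyrosine-quenched decapeptide. Fluorescence (ex 320, em 430) was read at 0 and 20 min at room temperature. Delta was normalized to 5.8 microM ADEP and DMSO/no-enzyme controls.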
USP2a inh – blocks human ubiquitin-specific protease USP2a; O75604; USP2 core, Ub-CHOP2 coupled fluorogenic reporter, 485/531; Potency, µM (titrated, usually from 38.3 µM), without a hit: at the highest dose activity change, negative = inhibition, hits mostly inhibitors; 0.01% of 330,000 active;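 also: plate controls were DMSO wells for no effect and full inhibition by NEM control for full effect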
Target sequence (O75604 whole entry, looked up): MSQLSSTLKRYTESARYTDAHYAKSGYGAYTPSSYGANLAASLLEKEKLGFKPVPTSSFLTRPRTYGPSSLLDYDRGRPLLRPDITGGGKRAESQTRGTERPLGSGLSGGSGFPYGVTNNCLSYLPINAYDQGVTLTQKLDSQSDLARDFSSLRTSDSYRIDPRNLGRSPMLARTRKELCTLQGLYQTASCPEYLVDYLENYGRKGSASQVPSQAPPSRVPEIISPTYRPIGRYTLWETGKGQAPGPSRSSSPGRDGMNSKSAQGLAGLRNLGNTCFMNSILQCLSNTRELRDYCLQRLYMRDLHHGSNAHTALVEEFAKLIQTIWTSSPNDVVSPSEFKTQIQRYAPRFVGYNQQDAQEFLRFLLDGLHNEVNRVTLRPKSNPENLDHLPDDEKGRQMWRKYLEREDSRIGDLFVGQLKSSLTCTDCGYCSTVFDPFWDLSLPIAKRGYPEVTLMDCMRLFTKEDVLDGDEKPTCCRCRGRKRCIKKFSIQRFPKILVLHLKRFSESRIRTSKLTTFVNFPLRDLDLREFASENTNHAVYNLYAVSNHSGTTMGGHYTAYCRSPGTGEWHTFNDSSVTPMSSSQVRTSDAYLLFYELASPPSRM
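USP2 core (10nM final) preincubated 30min RT with compound in 20mM Tris-HCl pH 8.0, 2mM CaCl2, 2mM beta-mercaptoethanol, 0.05% CHAPS; 25nM Ub-CHOP2 plus 25nM reporter substrate added, fluorescence (Ex485/Em531) read after 60min.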
Eya2 inh – inhibitors of human Eya2 phosphatase activity; 0.006% of 330,000 active; recombinant Eya2, OMFP fluorescence dephosphorylation (OMFP is methylfluorescein phosphate); Potency, µM (titrated, usually from 76.9 µM), for the others: at the highest dose activity, negative = inhibition, actives largely listed as inhibitors; also: % is scaled to controls: 0 for no effect and ±100 for the full control effect
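Eya2 protein (added as 0.2 uM solution) was preincubated with compound for 10 min at ambient temperature in 50 mM HEPES pH 7.5, 50 mM NaCl, 5 uM MgCl2, 0.05% BSA, 1 mM DTT. OMFP (added at 50 uM) then reacted 10 min; fluorescence read at 485/525 nm.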
p53 reactivator – restores transcriptional activity of mutant p53; H1299 p53-A138V BP100-luciferase reporter, luminescence, 24 h; Potency, µM (highest dose often 92.2 µM), without a hit: top-dose activity change, positive = activation, hits mostly activators; 0.063% of 320,000 active; AID 504706; also: % of control where 0% means no effect; nearly all actives have a fitted effect of over 45% in size
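p53-null H1299 cells stably carrying temperature-sensitive p53-A138V and a BP100-luciferase reporter were pinned with compounds (4-point, 1:5 series) and held 24 hrs at 37 deg C. Luminescence was read 10 min after detection reagent.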
Integrin act MD – activators of alpha7 integrin expression for muscular dystrophy | 0.064% of 350,000 active | alpha7betagal myoblasts, beta-gal FDG fluorescence, 48 h | AID 624291 | Potency, µM (top dose mostly 38.3 µM), without a hit: top-dose activation, most hits filed as activators;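 also: 100% = response of the positive control SU9516; nearly all actives have a fitted effect of over 60% in size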
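Alpha7betagal+/- myoblasts (passage 13) were plated 16-24 hr, then exposed to compounds (1:260 dilution of DMSO stock) for 48 hours at 37C. After MPER lysis, β-galactosidase reporter activity was read as FDG fluorescence (ex 480/em 540) after 30 minutes.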
Mm-Cpn inhibitor – inhibitors of Methanococcus maripaludis chaperonin TRiC (MmCpn). Potency, µM (series often up to 76.9 µM), for the others: at the top dose activity, negative = inhibition, usual class: inhibitors. purified Mm-Cpn ATPase, ADP Transcreener TR-FRET. AID 504842. 0.031% of 330,000 active; also: % is scaled to controls: 0 for no effect and ±100 for the full control effect; nearly all actives have a fitted effect of over 80% in size
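ATPase turnover read by TR-FRET ADP competition (Eu cryptate antibody/ADP-d2, 665/590 nm): 10uM ATP final, 25nM Mm-CPN final, 30 min 37degC after 10-min compound preincubation, pH 7.4 Tris/KCl/MgCl2/DTT buffer.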
* marks the source's active call; other numbers are inactive results; ? = inconclusive; · = no result shown; ! = a repeat was not active; [ ] = dose if it differs, or a comment. This is one part of a sample in which hits are shown more often than they occur. Unless noted, calls follow the shape of the dose curve; as a rule, active = well fitted curve in the direction sought with a large enough effect; inconclusive = small, poorly fitted or top-dose-only effect, or another doubt; inactive = no such curve, though single readings can be large; an effect the other way counts as inactive or inconclusive. Potency is read from the fitted curve at half-maximal effect.

SMILES | ClpP mod | USP2a inh | Eya2 inh | p53 reactivator | Integrin act MD | Mm-Cpn inhibitor
O=C(c1ccncc1)N1CCN(C(=O)c2cccc3ccccc23)CC1 | 14µM* | 1% | 8% | 20% | 23% | 0%
FC(F)(F)c1cc(-c2cccs2)nc(-n2cc(Cl)cn2)n1 | 32µM* | -2% | -9% | -2% | -5% | -3%
O=C(CSc1nc(=O)n2cc(Cl)ccc2n1)NCCc1ccccc1 | -10% | 2% | 30% | -4% | -10% | 1%
CCn1c(C)c(C)c2cc(C(=O)NCc3ccc(OC(C)C)cc3)ccc21 | -19% | · | · | · | · | ·
O=S(=O)(Cc1ccccc1)c1ccccc1-c1nnc(-c2ccccc2)o1 | 44% | 2% | -14% | -1% | -44% | 1%
O=[N+]([O-])c1ccc(O)c(/C=N/Nc2nc3ccccc3[nH]2)c1 | -1% | 3% | -3% | 25µM* | -3% | -27%
O=c1c2c3c(sc2nc2n1CCCCC2)CCC3 | -1% | 0% | 6% | 21% | -36% | 0%
C=CCn1c(=S)[nH]c2scc(-c3cccs3)c2c1=O | 1% | 11% | 5% | 3% | ? | 50µM*
COc1ccc(-c2cc(C(F)(F)F)nc(SCC(=O)NCc3cnn(C)c3C)n2)cc1OC | 28µM* | 1% | 8% | -9% | -16% | 2%
CC(C)CNC(=O)c1c2c(nc3ccccc13)-c1ccccc1CC2 | 28µM* | 1% | ? | 3% | 11% | -1%
CC1CCCCC1NC(=O)COC(=O)COc1ccccc1F (centres undefined) | 28µM* | 1% | -9% | 4% | 12% | -2%
C[N+]1(CC(=O)c2ccc(I)cc2)CCCc2ccccc21 (centres undefined) | -2% | · | · | · | · | ·
CC1(C)CC(=O)c2cc(C(=O)Nc3cccc4ccccc34)c(=O)[nH]c2C1 | -1% | · | · | · | · | ·
CC(C)c1ccc(NC(=O)C2CCC(CNS(=O)(=O)c3ccc4c(c3)CCCC(=O)N4)CC2)cc1 (centres undefined) | -3% | · | · | · | · | ·
O=C(Nc1nnc(-c2ccco2)s1)C1CC1 | 32µM* | 2% | 0% | ? | ? | -17%
N#Cc1c(N2CCN(C(=O)c3ccccc3)CC2)nc(-c2ccccc2)c2c1CCCC2 | 28µM* | -1% | -2% | 6% | 17% | -5%
COc1ccc(CCn2c3c(c(=O)[nH]c2=S)CN(c2ccccc2)CN3)cc1OC | -2% | · | · | · | · | ·
O=C(OCC(=O)N1CCOCC1)c1cnc(Cl)c(Cl)c1 | 0% | 1% | 14% | 17% | -34% | 0%
CCOc1ccccc1C(=O)N(Cc1ccco1)Cc1ccccc1F | 0% | · | · | · | · | ·
COC(=O)c1ccccc1NC(=O)N[C@@H](C)C(=O)OC | 28µM* | 3% | -8% | -1% | -16% | 2%
Cc1ccc(NC(=O)C2CCCCC2C(=O)O)cc1C (centres undefined) | 1% | 3% | -8% | 0% | 11µM* | -1%
Cc1cccc(NC(=S)NC(=O)C2CC2)c1 | · | -7% | 5% | 25µM* | · | 1%
Cc1cccn2c(=O)c(C(=O)NC(C)c3ccccc3)c(O)nc12 (centres undefined) | 4% | · | · | · | · | ·
O=C(COC(=O)c1cc2ccccc2oc1=O)c1cccc([N+](=O)[O-])c1 | 32µM* | 1% | 7% | -2% | -3% | 2%
CC(C)Cn1c(N)c(C(=O)NCC2CCCO2)c2nc3ccccc3nc21 (centres undefined) | 28µM* | -1% | -5% | 4% | 9% | 0%
SMILES | ClpP mod | USP2a inh | Eya2 inh | p53 reactivator | Integrin act MD | Mm-Cpn inhibitor
CC1CCN(CCCNC(=O)c2coc3nc4ccccc4nc23)CC1 | 27% | 1% | 7% | 5% | -39% | -4%
N#Cc1cnn2cc(-c3ncc(C(F)(F)F)cc3Cl)cnc12 | 28µM* | 1% | 9% | 1% | 0% | -1%
CC(NC(=O)c1ccccc1NS(=O)(=O)c1ccc(CCC(=O)O)cc1)c1ccccc1 (centres undefined) | 28µM* | 1% | 8% | 15% | ? | -5%
Cc1ccc(C(=O)C(c2ccccc2)N2Cc3ccccc3C2=N)cc1 (centres undefined) | 3.2µM* | -10% | 1% | -3% | -34% | -18%
Cc1ccc(C(=O)NCCn2c(N)c(C#N)c3nc4ccccc4nc32)cc1 | 22µM* | 2% | 6% | 0% | -14% | -6%
CCOC(=O)c1cn(CC(=O)Nc2cccc(Cl)c2C)nn1 | 35µM*! | 3% | 11% | -2% | 19% | 0%
COc1ccccc1CNC(=O)CSc1nc(-c2ccc(OC)c(OC)c2)cc(C(F)(F)F)n1 | 28µM* | · | · | · | · | ·
O=S(=O)(c1cnc2ccccc2c1)N1CCN(c2nc(-c3cccs3)nc3ccccc23)CC1 | 4% | · | · | · | · | ·
C(=C\c1nc2ccccc2o1)/c1ccc2c(c1)OCO2 | 8% | · | · | · | · | ·
Cc1sc2ccccc2[n+]1CC(=O)c1ccc(F)cc1 | -3% | · | · | · | · | ·
COc1ccc(NC(=O)CSc2nn3c(=O)c(C)nnc3s2)cc1 | 1% | 1% | 7% | -10% | 9% | 0%
O=C1Nc2ccc(Cl)cc2C12Nc1ccccc1-c1nnc(SCc3ccccc3F)nc1O2 (centres undefined) | 53% | -10% | -13% | 28% | -17% | -8%
Cc1ccc2[nH]c3c(N4CCN(Cc5ccccc5)CC4)ncnc3c2c1 | ? | -5% | -16% | -11% | -55% | 0%
Cc1cccc(OCCn2c(-c3ccco3)nc3ccccc32)c1 | 25µM* | 0% | -22% | 3% | -18% | -1%
O=C(CCn1c2c(c3ccccc31)CCCC2)NNC(=O)c1ccccc1C(=O)O | -2% | -1% | -6% | -3% | 10% | 1%
O=[N+]([O-])c1cc(-c2nc(-c3ccccc3)no2)ccc1NCc1cccnc1 | 0% | · | · | · | · | ·
Cc1cccc(C)c1NC(=O)C(c1ccc(C(F)(F)F)cc1)n1c(=O)c(-c2cc3ccccc3[nH]2)nc2ccccc21 (centres undefined) | 18% | · | · | · | · | ·
O=C(O)/C=C/C(=O)NCc1ccccc1 | -7% | 0% | -1% | 6% | 7% | 2%
CCOC(=O)c1sc(Nc2nc3c(OC)cccc3s2)cc1C | 25µM* | 1% | -2% | ? | -36% | -15%
CCOC(=O)c1sc2nc(N3CCCC3)c3c(c2c1N)CC(C)(C)OC3 | 32µM* | 1% | -11% | -6% | -2% | 2%
Cc1ccc2[nH]c3c(=O)n(Cc4ccncc4)cnc3c2c1 | 14µM* | 0% | -27% | 1% | -1% | 3%
Cc1cccc(-n2c(SCN3C(=O)c4ccccc4C3=O)nc3ccccc3c2=O)c1 | · | 1% | -6% | -3% | · | -5%
O=C(NN1C(=O)NC2(CCCCC2)C1=O)c1cc2cc(Cl)ccc2o1 | -2% | -4% | -3% | -1% | 17% | -2%
